Data: PubChem BioAssay AID1159580 (chemical genetic matrix, 2015)
Screen size: about 5,500 compounds; about 2,000 (36%) were called active. Roughly 18% stayed inconclusive and do not appear here. No stated cut-off is given here; in the data, active means normalized growth mostly below about 0.91 (no sharp cut-off); inconclusive means no clear call, values can overlap the other calls; inactive means mostly above about 0.92. The list shows a part of the results.

Assay: chemical genetic growth profiling, strain panel (AID 1159580);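 further: tested at 20 µM; growth read once vehicle control cultures reached saturation at 30 °C; 1 = growth at the plate median or of vehicle wells; lower values mean less growth of the strain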
Conditions: S. cerevisiae deletion strains, growth OD

Measured: normalized growth

CCN(CCCl)Cc1ccccc1Br
inactive: locus YAL040C, strain CLN3, active compounds read low 1.06 | locus YCL061C, strain MRC1 (second series), active compounds read low 0.994 | locus YDR363W, strain ESC2, active compounds read low 0.91 | locus YER002W, strain NOP16, active compounds read low 1.04 | locus YJR075W, strain HOC1, active compounds read low 0.994 | locus YNL153C, strain GIM3, active compounds read low 1.02 | locus YNL175C, strain NOP13, active compounds read low 1 | locus YNL197C, strain WHI3, active compounds read low 1.02 | locus YNL224C, strain SQS1, active compounds read low 0.995 | locus YNL322C, strain KRE1, active compounds read low 0.974 | locus YOR083W, strain WHI5 (second series), active compounds read low 0.968 | locus YPL241C, strain CIN2, active compounds read low 0.999
